We go through six compounds from PubChem BioAssay.

Several values for one entry are separate records, joined by “and”; a condition that tells them apart may be missing. Equal entries are not always repeated. Activity calls are given as the source filed them.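 How the source made its calls, unless noted: active means compounds whose cell count with miR-34 switched on is under 0.7 times the count with it off; inactive means the rest.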

Experiment [1] is described as follows: Wnt pathway potentiators raising nuclear beta-catenin – imaging, WNT3A-conditioned medium, mouse C2C12, NPC library, primary screen (AID 1117326; in the data active means nuclear beta-catenin stimulation mostly above about 4.2%, no sharp cut-off; inactive means mostly below about 10%; further: reference of the scale not given here). The settings on record: stronger effect = higher value.
Experiment [2] is described as follows: stimulators of insulin release from INS-1E, primary screen, cell-based, 5 mM glucose, NPC library (AID 1117329;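 active means compound raises insulin release from rat beta cells at 5 mM glucose, no numeric limit stated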; further: reference of the scale not given here). The conditions noted are these: rat INS-1E insulin secretion, at 10 µM, stronger effect = higher value.
Experiment [3] is described as follows: growth inhibition of GSK3B-pretreated HCT116 cells – cell-based, CellTiter-Glo, 0.2 to 20 µM (AID 1117336;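 active means compounds lowering colon cancer cell viability after pretreatment blocking the GSK3B kinase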). The conditions noted are these: HCT116 viability after GSK3B inhibitor, at 20 µM, stronger effect = higher value.
The nature of experiment [4]: inhibition of endothelial tube formation, primary screen, imaging, VEGF stimulated, CD31 staining, tube area, NPC library (AID 1117340;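 active means compound that reduces growth-factor-driven endothelial tube area in a mixed cell culture, no cutoff stated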). The conditions noted are these: VEGF-stimulated ADSC/ECFC co-culture, at 10 µM, stronger effect = higher value.
Experiment [5] can be described thus: GLP1 release stimulators, primary, NCI-H716, NPC library (AID 1117341;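 active means compound raises GLP1 secretion from the human gut endocrine cells, with no numeric limit stated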; further: reference of the scale not given here). The settings on record: NCI-H716 cells, at 10 µM, stronger effect = higher value.
The nature of experiment [6]: HCT116 colon cancer cell growth inhibition, primary screen, CellTiter-Glo luminescence, NPC library (AID 1117342;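 active means compounds that lower survival of HCT116 colon cancer cells in the luminescence readout, no numeric limit stated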). The settings on record: at 20 µM (top of the series). In general terms: In ATP-based viability assays light output follows the ATP content of the culture.
Experiment [7] is described as follows: reduced SW480 viability measured with CellTiter-Glo, NPC library, primary (AID 1117343;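 active means compounds that lower viability of the colon cancer cells in the luminescence readout, with no numeric limit stated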). The settings on record: CellTiter-Glo luminescence; at 20 µM (top of the series) unless noted.
Experiment [8] in a line: NPC library primary testing for decreased DLD-1 cell viability via CellTiter-Glo (AID 1117346;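 active means compounds that lower survival of DLD-1 colon cancer cells in the luminescence readout, no cutoff given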). The settings on record: DLD-1 viability, CellTiter-Glo luminescence; at 20 µM (top of the series).
The nature of experiment [9]: viability loss with induced miR-34 in A549 – imaging, A549 dox-inducible miR-34, nuclei and caspase counts, primary screen (AID 1347080). The settings on record: A549 miR-34 inducible, Hoechst nuclei count, 48 h.
Experiment [10] is described as follows: blockers of cellular phospholipid synthesis – cell-based, LOPAC library, screen 4, primary screen (AID 1347384; call rule not given here). The settings on record: animal cells, phospholipid biosynthesis inhibition screen; at 10 µM.
The nature of experiment [11]: galactose survival enhancers in mitochondrial complex I cybrids – cell-based, galactose medium, ATP luminescence, primary screen (AID 1645843;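 active means z-score of at least 1.8 in each of two replicates, scored against plate mean and spread of sample wells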;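 further: positive z means more ATP and so rescue of galactose-driven cybrid death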). The settings on record: complex I mutant cybrid cells, 72 h, stronger effect = higher value.
A short description of experiment [12]: MELAS cybrid and Rieske KO viability enhancers – cell-based, MELAS cybrids, Rieske KO mouse fibroblasts, CellTiter-Glo, primary screen (AID 1508586;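 active means mean z-score across replicates of 1.96 or higher in either the MELAS or the Rieske mutant cell line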;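 further: z relative to plate mean and SD of compound and empty wells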). The settings on record: low glucose.
Where [13] appears, read: stronger effect = lower value, cell number ratio, induced over uninduced.
Setting [14] is: measured here: relative caspase fold change +Dox/-Dox.
Setting [15] is: measured here: total cells with miR-34 induction, stronger effect = lower value.
[16] abbreviates: measured here: total cells without miR-34 induction.
Setting [17] is: MELAS cybrid survival, CellTiter-Glo 48 h, stronger effect = higher value.
Setting [18] is: Rieske KO mouse fibroblast survival, CellTiter-Glo 72 h.

In the case of `N[C@@H](COP(=O)(O)O)C(=O)O`, the nuclear beta-catenin stimulation is 0.6% (inactive) in experiment [1] (at 10 µM) and 14.5% in experiment [1] (stimulation, at 2 µM). Further, the insulin secretion stimulation in [2] is 2% (inactive). Further, the viability decrease in experiment [3] was -15.2% (inactive). In addition, the tube area decrease in experiment [4] is -20.7% (inactive). Further, the GLP1 secretion stimulation in experiment [5] was -1% (inactive). Further, the inhibition of viability in experiment [6] is 0% (inactive). Further, the viability decrease (inhibition) in [7] was -26.4% (inactive); in [8], -5.8% (inactive). The fold change is 1.04 (inactive) and 0.898 (inactive) in experiment [9] (setting [13]); 1.02 and 0.718 in [9] (setting [14]). Further, the cell count in experiment [9] (setting [15]) is 10100 and 7700; in [9] (setting [16]), 9680 and 8570. Also, in experiment [10], the result was inactive. In addition, the z-score in experiment [11] is 0.485 (inactive).
Regarding `N[C@@H](CC(=O)O)C(=O)O`, the nuclear beta-catenin stimulation in experiment [1] (at 10 µM) is 0% (inactive); in experiment [1] (stimulation, at 2 µM) it was -0.6%. The insulin secretion stimulation in [2] was 1.3% (inactive). Further, in experiment [3], the viability decrease is 7.1% (inactive). Also, the tube area decrease in experiment [4] is -11.9% (inactive). For the same compound, in [5], the GLP1 secretion stimulation was -0.5% (inactive). For the same compound, the inhibition of viability in [6] was 1.9% (inactive). Also, the viability decrease (inhibition) in experiment [7] is -18.5% (inactive); in experiment [8] it was 1.6% (inactive). Besides, the fold change in experiment [9] (setting [13]) is 1 (inactive); in [9] (setting [14]) it was 1.56. Also, the cell count in [9] (setting [15]) is 10800; in [9] (setting [16]), 10700. Further, in [10], the call was inactive. Besides, the z-score in experiment [11] is 0.255 (inactive).
For the compound `O=C(O)CP(=O)(O)O`, the nuclear beta-catenin stimulation is 4.8% (inactive) in experiment [1] (at 10 µM) and 3.8% in [1] (stimulation, at 2 µM). Also, in [2], the insulin secretion stimulation is 0.7% (inactive). Also, in experiment [3], the viability decrease is -14.8% (inactive). Moreover, in experiment [4], the tube area decrease is -4.7% (inactive). Besides, the GLP1 secretion stimulation in experiment [5] was 0.3% (inactive). In addition, in experiment [6], the inhibition of viability was -1.37% (inactive). The viability decrease (inhibition) in experiment [7] is 10.9% (inactive); in experiment [8], -7.2% (inactive). Besides, the fold change in experiment [9] (setting [13]) is 0.969 (inactive); in [9] (setting [14]) it was 1.06. Also, the cell count is 9620 in [9] (setting [15]) and 9930 in experiment [9] (setting [16]). Besides, in experiment [10], the outcome was inactive. The z-score in experiment [11] is 1.15 (inactive).
For the compound `CC1=C(C(=O)OC(C)C)C(c2cccc([N+](=O)[O-])c2)C(C(=O)OC2CN(C(c3ccccc3)c3ccccc3)C2)=C(N)N1` (configuration not stated), the nuclear beta-catenin stimulation in experiment [1] (at 10 µM) was -2% (inactive); in [1] (stimulation, at 2 µM), 2.2%. Besides, the insulin secretion stimulation in experiment [2] was 5.2% (inactive). Also, the viability decrease in experiment [3] was 111% (active). Also, the tube area decrease in experiment [4] is 109% (active). The GLP1 secretion stimulation in [5] is 40.3% (active). In experiment [6], the inhibition of viability is 113% (active). For the same compound, the values for the viability decrease (inhibition) in experiment [7] and in experiment [8] were 133% (active) and 102% (active), respectively. Also, the fold change in experiment [9] (setting [13]) was 0.933 (inactive); in [9] (setting [14]), 0.636. Moreover, the cell count in [9] (setting [15]) stood at 7560; in experiment [9] (setting [16]), 8100. The values for the z-score in experiment [12] (setting [17]) and in experiment [12] (setting [18]) were -0.296 (inactive) and -0.252, respectively.
Regarding `CC(C)(C)c1ccc(C(=O)CCCN2CCC(OC(c3ccccc3)c3ccccc3)CC2)cc1`, the nuclear beta-catenin stimulation was 0.6% (inactive) in [1] (at 10 µM) and 11.9% in [1] (stimulation, at 2 µM). Further, in [2], the insulin secretion stimulation is 1% (inactive). Also, in experiment [3], the viability decrease is 111% (active). For the same compound, in [4], the tube area decrease is 102% (active). Also, in experiment [5], the GLP1 secretion stimulation is 6% (inactive). Besides, the inhibition of viability in experiment [6] is 114% (active). In addition, the viability decrease (inhibition) is 133% (active) in [7] and 101% (active) in [8]. Also, the fold change in [9] (setting [13]) was 1.42 (inactive); in [9] (setting [14]) it was 0.93. Moreover, the cell count in [9] (setting [15]) amounted to 1290; in experiment [9] (setting [16]), 913. Also, in [10], the compound was classed as inactive. Besides, the z-score in experiment [11] is -0.865 (inactive).
In the case of `COC(=O)C1=C(C)NC(C)=C(C(=O)OC(C)(C)CN(C)CCC(c2ccccc2)c2ccccc2)C1c1cccc([N+](=O)[O-])c1` (configuration not stated), the nuclear beta-catenin stimulation in experiment [1] (at 10 µM) was 22.4% (inactive); in experiment [1] (stimulation, at 2 µM), -0.9%. Further, the insulin secretion stimulation in experiment [2] was 1.3% (inactive). Also, the viability decrease in experiment [3] is 93.2% (active). Further, in experiment [4], the tube area decrease was 90.2% (active). In addition, the GLP1 secretion stimulation in [5] is -3.7% (inactive). Further, the inhibition of viability in experiment [6] is 94% (active). Besides, the figures for the viability decrease (inhibition) in experiment [7] and in [8] were 127% (active) and 92.5% (active), respectively. Further, the fold change in [9] (setting [13]) is 1.26 (inactive) and 0.934 (inactive); in [9] (setting [14]) it was 1.89 and 0.993. Moreover, the cell count was 1980 and 4820 in experiment [9] (setting [15]); 1570 and 5160 in [9] (setting [16]). In addition, in [10], the call was active. Further, the z-score is -0.809 (inactive) in [12] (setting [17]); -0.0835 in experiment [12] (setting [18]); -1.52 (inactive) and -2.66 (inactive) in experiment [11].
